TNAP pNPP inh = human TNAP inhibition, p-nitrophenol detection; 21,000 tested, under 10 active; purified TNAP, pNPP hydrolysis, absorbance 405 nm; P05186; inhibition, % at 20 µM;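 also: 0% = DMSO only wells and 100% = 1 mM levamisole wells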
TNAP inh Pi = human TNAP inhibition, phosphate detection; purified TNAP, pNPP, malachite green phosphate absorbance; inhibition, % at 20 µM; 21,000 tested, under 10 active; AID 614
Starred values were filed as active, the others as inactive. Not all results are given here.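 The calls were made as follows: active = inhibition above 50% at the 20 µM single-dose screen; inactive = the rest.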

SMILES	TNAP pNPP inh	TNAP inh Pi
CCC1SC(N)=NC1=O (stereo not drawn)	3	8
O=C(NCc1cccnc1)C1CCCN(S(=O)(=O)c2ccccc2)C1 (stereo not drawn)	-6	1
COc1ccc(CNC(=O)c2ccc(=O)oc2)cc1OC	-1	4
Cc1cc(Oc2ccccc2)nc2ccc(O)cc12	1	12
CCOC(=O)CSc1nc(N)c(C(=O)Nc2ccc(N(C)C)cc2)s1	0	8
COc1ccc(C2C3=C(CCCC3=O)Nc3nc4ccccc4n32)cc1OC (stereo not drawn)	0	12
COc1ccc(CCC(=O)Nc2nc3c(s2)CN(C)CC3)cc1OC	4	6
CC1=C(C(=O)Nc2cccc(C)n2)C(c2ccc3c(c2)OCO3)C2=C(CC(c3ccco3)CC2=O)N1 (stereo not drawn)	1	8
COC(=O)C(CC(=O)c1ccc(Br)cc1)n1ccnc1 (stereo not drawn)	9	13
CCn1c(SCCC(=O)Nc2ccccc2)nnc1-c1ccc(OC)cc1	0	0
Nc1ccc(Cl)cc1/C(=N/O)c1ccccc1	0	-20
Cc1cc(C(=O)COc2ccc(-c3nnco3)cc2)c(C)n1Cc1ccccc1	3	11
CC(NC(=O)NCc1cccnc1)(C(F)(F)F)C(F)(F)F	5	10
CCOC(=O)Cc1csc(NC(=O)CSc2ncnc3c2cnn3-c2ccccc2Cl)n1	6	17
O=C(CSc1nc2ccccc2s1)Nn1cnnc1	0	7
Cc1ccc(C(C)C)c(OCCNc2nc3c(c(=O)n(C)c(=O)n3C)n2C)c1	2	7

Source: PubChem (Sanford-Burnham Center for Chemical Genomics)
